# Measurements from PubChem BioAssay (NCATS).
# Results filed as inconclusive are left out. Entries that show only a call come without a potency. Unmarked numbers belong to inactive results. Calls of active or inactive are those of the source. Calls follow the shape of the dose curve; as a rule, active = well fitted inhibition curve with a large enough effect; inconclusive = small, poorly fitted or top-dose-only effect; inactive = flat fitted curve, though single readings scatter.
# Key:
# [1] = molecular target: Luciferin 4-monooxygenase (Photinus pyralis) (UniProt P08659); experiment: Biochemical firefly luciferase enzyme assay for NPC (AID 624030);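 also: purified P. pyralis luciferase at 10 nM with luciferin and ATP substrate; nearly all actives have a fitted effect of over 70% in size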
# Sequence of Luciferin 4-monooxygenase (Photinus pyralis) (P08659 whole entry, looked up): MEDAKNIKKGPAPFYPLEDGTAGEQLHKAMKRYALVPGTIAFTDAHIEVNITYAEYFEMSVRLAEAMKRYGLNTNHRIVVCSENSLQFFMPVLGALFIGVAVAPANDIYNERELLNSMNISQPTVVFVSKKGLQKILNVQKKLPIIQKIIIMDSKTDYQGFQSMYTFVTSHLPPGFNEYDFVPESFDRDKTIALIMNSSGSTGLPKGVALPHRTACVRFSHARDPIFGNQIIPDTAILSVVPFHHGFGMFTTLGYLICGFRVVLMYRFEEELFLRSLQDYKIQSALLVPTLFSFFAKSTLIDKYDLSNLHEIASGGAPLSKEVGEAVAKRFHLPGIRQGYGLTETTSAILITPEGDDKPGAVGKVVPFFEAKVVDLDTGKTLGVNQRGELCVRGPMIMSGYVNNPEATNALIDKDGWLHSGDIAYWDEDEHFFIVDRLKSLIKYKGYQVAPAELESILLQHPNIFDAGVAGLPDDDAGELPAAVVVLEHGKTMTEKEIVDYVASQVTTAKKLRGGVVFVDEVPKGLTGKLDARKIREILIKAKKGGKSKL
# Outline: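 Counter-screen for direct inhibition of the luciferase enzyme by approved-drug library compounds, run at 10 nM enzyme in 50 mM Tris acetate (final). Luminescence was read within 5 min of enzyme-buffer addition and normalized to PTC124 versus DMSO (0%).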
# [2] = qHTS profiling for inhibitors of Plasmodium falciparum proliferation (AID 504749); also: potency is read from the fitted curve at half-maximal effect; as to all read-outs here: nearly all actives have a fitted effect of over 60% in size; settings: P. falciparum in erythrocytes, SYBR Green DNA, 72 h; for activity, negative = inhibition: at 28.7 µM (top of the series)
# Outline: (§1)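 P. falciparum-infected erythrocytes (0.3% parasitemia, 2.5% hematocrit final) were exposed to compounds for 72 h at 37 C in 5% CO2, then lysed with SYBR Green buffer overnight at room temperature; parasite DNA fluorescence was normalized to artemisinin and DMSO controls.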
# [3] = system: ATS189; experiment: as above; settings: P. falciparum in erythrocytes, SYBR Green DNA, 72 h; series mostly up to 28.7 µM
# Outline: as §1
# [4] = system: CP185; experiment: as above; settings: P. falciparum in erythrocytes, SYBR Green DNA, 72 h; series mostly up to 28.7 µM
# Outline: as §1
# [5] = system: CP191; experiment: as above; settings: P. falciparum in erythrocytes, SYBR Green DNA, 72 h; series mostly up to 28.7 µM
# Outline: as §1
# [6] = system: CP192; experiment: as above; settings: P. falciparum in erythrocytes, SYBR Green DNA, 72 h; series mostly up to 28.7 µM
# Outline: as §1
# [7] = system: CP238; experiment: as above; settings: P. falciparum in erythrocytes, SYBR Green DNA, 72 h; series mostly up to 28.7 µM
# Outline: as §1
# [8] = system: CP250; experiment: as above; settings: P. falciparum in erythrocytes, SYBR Green DNA, 72 h; series mostly up to 28.7 µM
# Outline: as §1
# [9] = system: CP252; experiment: as above; settings: P. falciparum in erythrocytes, SYBR Green DNA, 72 h; series mostly up to 28.7 µM
# Outline: as §1
# [10] = system: CP256; experiment: as above; settings: P. falciparum in erythrocytes, SYBR Green DNA, 72 h; series mostly up to 28.7 µM
# Outline: as §1
# [11] = system: CP262; experiment: as above; settings: P. falciparum in erythrocytes, SYBR Green DNA, 72 h; series mostly up to 28.7 µM
# Outline: as §1
# [12] = system: CP329; experiment: as above; settings: P. falciparum in erythrocytes, SYBR Green DNA, 72 h; series mostly up to 28.7 µM
# Outline: as §1
# [13] = system: Dd2; experiment: as above; settings: P. falciparum in erythrocytes, SYBR Green DNA, 72 h; series mostly up to 28.7 µM
# Outline: as §1
# [14] = system: FAB9; experiment: as above; settings: P. falciparum in erythrocytes, SYBR Green DNA, 72 h; series mostly up to 28.7 µM
# Outline: as §1
# [15] = system: PC49; experiment: as above; settings: P. falciparum in erythrocytes, SYBR Green DNA, 72 h; series mostly up to 28.7 µM
# Outline: as §1
# [16] = system: TAB109; experiment: as above; settings: P. falciparum in erythrocytes, SYBR Green DNA, 72 h; series mostly up to 28.7 µM
# Outline: as §1
Structure (SMILES),Potency [1],"activity, negative = inhibition ([2]; parasite line A)","activity, negative = inhibition ([2]; parasite line B)",Potency [3],Potency [4],Potency [5],Potency [6],Potency [7],Potency [8],Potency [9],Potency [10],Potency [11],Potency [12],Potency [13],Potency [14],Potency [15],Potency [16],Potency ([2]; parasite line A),Potency ([2]; parasite line B)
O=C(O)CC(O)CC(O)/C=C/c1c(C2CC2)nc2ccccc2c1-c1ccc(F)cc1 (configuration not stated),inactive,5.32%,-2.35%,inactive,inactive,inactive,inactive,inactive,inactive,inactive,inactive,inactive,inactive,inactive,inactive,inactive,inactive,,
Nc1nc2[nH]cc(CCc3ccc(C(=O)NC(CCC(=O)O)C(=O)O)cc3)c2c(=O)[nH]1 (configuration not stated),inactive,,,224 nM (active),,158 nM (active),9530 nM (active),11200 nM (active),251 nM (active),158 nM (active),224 nM (active),426 nM (active),1200 nM (active),5010 nM (active),316 nM (active),562 nM (active),11200 nM (active),126 nM (active),199 nM (active)
O=c1[nH]c(=O)n(C2C[C@H](O)[C@@H](CO)O2)cc1C(F)(F)F (some centres not stated),inactive,-3.45%,-4.14%,inactive,inactive,inactive,inactive,inactive,inactive,inactive,inactive,inactive,inactive,inactive,inactive,inactive,inactive,,
C=C1[C@@H]2CC[C@H](C2)C1(C)C,inactive,10.4%,-2.91%,inactive,inactive,inactive,inactive,inactive,inactive,inactive,inactive,inactive,inactive,inactive,inactive,inactive,inactive,,
